From PubChem BioAssay AID492956 (The Scripps Research Institute Molecular Screening Center, 2010)
Hit rate of the full screen: of about 340,000 compounds, about 3,300 (0.97%) were called active. The entries come from a sample that favours actives as a whole. Unmarked numbers belong to inactive results.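 The calls were made as follows: active = inhibition above the mean over all tested compounds plus 3 SD (cut at about 30% in these data); inactive = the rest.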

These compounds were tested against Platelet-activating factor acetylhydrolase 2, cytoplasmic (Homo sapiens) (UniProt Q99487) (assay: inhibition of cytoplasmic PAF acetylhydrolase 2 – biochemical, fluorescence polarization, human, primary screen (AID 492956;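 also: inhibitors block probe labeling of enzyme so polarization drops; 0% = enzyme with DMSO and 100% = wells lacking PAFAH2 protein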)). Conditions: recombinant PAFAH2, FP-rhodamine activity probe, at 3.39 µM, active compounds read high.

Structure (SMILES)	inhibition
Oc1c(Cl)cc(Cl)c(Cl)c1Cc1c(O)c(Cl)cc(Cl)c1Cl	49.4% (active)
COc1ccccc1CNC(=O)COC(=O)c1cccs1	60.2% (active)
COc1cc(C)c(C)cc1S(=O)(=O)N1CCCc2ccccc21	-5.07%
COc1ccc(NS(=O)(=O)c2ccc(O)c(C(=O)OCC(=O)NC3CCCCC3)c2)cc1	41% (active)
N=C1C(c2nc3ccccc3s2)=C(O)CN1NC(=O)c1ccc([N+](=O)[O-])cc1	8.9%
Cc1noc(C)c1C(=O)N(CC(=O)NC1CCCC1)Cc1ccccc1F	3.06%
C/C=C/C(=O)OCc1csc(CC(=O)Nc2ccccc2C)n1	2.3%
Clc1ccc(-c2nc3ccccn3c2CN2CCSCC2)cc1	3.86%
COc1ccc(S(=O)(=O)N2CCOCC2)cc1NC(=O)CSc1nnc(NC2CC2)s1	3.17%
COC(=O)c1cc(OCC(=O)NC2CCCc3ccccc32)cc(C(=O)OC)c1 (centres undefined)	0.45%
Cc1cc(F)ccc1NC(=O)C(C)n1c2ccccc2c2nc(=O)cc(C)n21 (centres undefined)	-0.36%
Cc1oc2cc([N+](=O)[O-])c(O)c([N+](=O)[O-])c2c1C(=O)c1ccc(Br)cc1	8.04%
CC(NC(=O)COC(=O)c1ccc(Cl)cc1O)c1ccc(F)cc1 (centres undefined)	11%
O=C(NCCS(=O)(=O)N1CCN(c2ccccc2F)CC1)c1ccc(Br)o1	-0.55%
CCC(C)NC(=O)C1c2ccccc2Oc2ccccc21 (centres undefined)	-4.35%
CN(CCc1ccccc1)C(=O)c1cccc(NC(=O)Cc2cccc(NC(=O)C3CCCN(C(=O)C4CCC4)C3)c2)c1 (centres undefined)	-1.94%
FC(F)Oc1ccccc1C1CC(c2ccc(Br)s2)Nc2ncnn21 (centres undefined)	4.45%
Cc1ccc(NC(=O)C2CCCN2C(=O)OCc2ccccc2)cc1C (centres undefined)	-10.9%
O=C(CSC1=Nc2ccccc2C2=NC(c3ccccc3)C(=O)N12)NCC1CCCO1 (centres undefined)	7.84%
CCOC(=O)C1C(=O)OC2(CCCC2)C1C(=O)OCC (centres undefined)	-3.56%

Structure (SMILES)	inhibition
COc1ccc(C(=O)NCC2CCCCC2)cc1S(=O)(=O)N1CCCC1	3.82%
COc1cccc(/C=C/C(=O)OCC(=O)N2CCN(c3ccccc3)CC2)c1	1.44%
O=c1cccc(-c2ccc(Br)cc2)o1	1.7%
O=C(COC(=O)c1cccnc1Cl)NC12CC3CC(CC(C3)C1)C2	86.5% (active)
COCCCn1c(SCC(=O)Nc2oc(C)c3c(C)n[nH]c(=O)c23)nc2sc3c(c2c1=O)CCC3	-2.08%
O=C(COC(=O)/C=C/c1nc2ccccc2s1)Nc1ccccc1Oc1ccccc1	-12.4%
CCc1cc(=O)oc2c(C)c(OCC(=O)N3CC[C@@]4(O)CCCC[C@H]4C3)ccc12	-2.6%
COc1ccc(C(C)C)cc1S(=O)(=O)Nc1ncn[nH]1	-3.51%
CSc1ccc(S(=O)(=O)N2CCC(C(=O)NCc3ccncc3)CC2)cc1	0.67%
COc1cc(NC(=O)COC(=O)c2cnc(C)cn2)c(C)cc1[N+](=O)[O-]	4%
COc1cccc(CNC(=O)C2CCN(S(=O)(=O)c3cccc4cccnc34)CC2)c1	-7.61%
Cc1ccn2c(=O)nc(SCC(=O)NCc3ccc4c(c3)OCO4)nc2c1	-12.4%
CCN(CC)S(=O)(=O)c1ccc(N2CCN(C)CC2)c(NC(=O)Nc2ccccc2F)c1	-13.1%
CCN(CC)c1ccc(C(=O)OCC(=O)c2ccco2)cc1	35.1% (active)
O=S(=O)(c1ccc(NC(=S)NN=C(C2CC2)C2CC2)cc1)N1CCOCC1	8.93%
CC(=O)Nc1ccc(NC(=O)COC(=O)C2CCC(C(C)(C)C)CC2)cc1 (centres undefined)	2.02%
CC(=O)Nc1ccc(NS(=O)(=O)c2cc(C)sc2C)cc1	5.36%
CCCCNC(=O)N(O)C1N(/N=C/c2ccc(N(C)C)cc2)C(=S)SC1(C)C (centres undefined)	39% (active)
O=C(COC(=O)C1CCCCC1)Nc1ccc([N+](=O)[O-])cc1	59.7% (active)
Cc1ccc(CNC(=O)COC(=O)C2CCC2)cc1	3.66%

Structure (SMILES)	inhibition
CCOC(=O)c1c(C)[nH]c2c1-c1ccccc1C(=O)C2=O	53.9% (active)
COc1cc(NC(=O)COC(=O)c2cc(S(=O)(=O)N3CCOCC3)ccc2F)cc(OC)c1	-0.21%
CCOC(=O)C1=C(c2ccccc2)O/C(=C(/C(=O)OC)C(F)(F)F)S1	1.19%
CCCC(CCC(=O)OC)(C(=O)OCC)c1csc(N)n1 (centres undefined)	3.59%
CC(CO)NCC12CC3CC(CC(C3)C1)C2 (centres undefined)	-2.32%
COCCCNC(=O)c1c(F)c(F)c(F)c(F)c1F	-4.37%
O=C(COC(=O)c1ccc(F)cc1)Nc1ccc2c(c1)OCO2	81% (active)
O=C(COC(=O)c1cccc(Cl)c1)Nc1ccc2[nH]c(=O)[nH]c2c1	-4.35%
O=c1ccc2cc(S(=O)(=O)N3CCN(c4ccccc4)CC3)ccc2o1	-3.62%
COc1ccc(C(=O)OCC(=O)NCC2CCCCC2)cc1S(=O)(=O)N1CCCc2ccccc21	74.5% (active)
Cc1cccc(C(=O)OCC(=O)Nc2ccc(F)cc2)c1	84% (active)
CNC(=O)c1sc(NCc2ccccc2OC)nc1C	-0.38%
CCc1ccc2nc(Nc3ncc(C(C)=O)c(C)n3)nc(C)c2c1	7.02%
COc1ccc(NC(=O)COC(=O)c2n[nH]c3ccccc23)c(OC)c1	7.22%
COc1cc2c(cc1O)C(SC)=NC(C)(C)C2	4.6%
Cn1c(=O)c2c(ncn2CC(=O)N/N=C/c2cn[nH]c2-c2ccc(F)cc2)n(C)c1=O	3.66%
CC(=O)N(C1=C(Cl)C(=O)c2ccccc2C1=O)c1ccc(C(=O)O)cc1	10.5%
O=C(NCc1cccnc1)c1cccnc1Sc1ccc(Cl)cc1	2.4%
O=[N+]([O-])c1ccc(O)c(/C=N/Nc2ccccc2[N+](=O)[O-])c1	51.1% (active)
